# Compound activity as filed in PubChem BioAssay.
# esBAF inh: inhibitors of esBAF chromatin remodeling in mouse ES cells | reporter increase, % at 12.5 µM | actives 2% (n = 350,000) | AID 602393 | Bmi1-luciferase knock-in reporter, 24 h; 100% = twice the neutral-well signal; in the data active = activation above about 40%; inconclusive = no clear call, values can overlap the other calls;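 also: 0% = median of the plate's neutral control wells and 100% = double that signal; a rise in the Bmi1 reporter signal indicates esBAF inhibition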
# HSF-1 act: increases HSF-1 driven luciferase reporter signal | NIH3T3-HGL HSF-1 luciferase reporter, MG132, 8 h; 100% = twice DMSO control signal | activation, % at 9 µM | actives 1.7% (n = 300,000);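 active = mean replicate activation of at least 50% with a set share of replicates each reaching 50%; inconclusive = only one of those two conditions met; inactive = mean below 50% and too few replicates reaching it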;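 also: 0% = median of the neutral control wells and 100% = twice that signal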
# SMARCA2 act: SMARCA2 function activation, primary screen | MG213 cells, MMTV-luciferase reporter, dexamethasone, overnight | activation, % at 9.1 µM | actives 1% (n = 370,000) | AID 652017; in the data active = activation above about 7.8%;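 also: 0% = vehicle wells and 100% = reference activator wells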
# HSF1 inhib: HSF1 inhibition | NIH3T3-HGL HSE-luciferase, MG132-induced, luminescence 8 h; hits give low values | activity change, negative = inhibition, % at 7.5 µM (by protocol) | actives 0.77% (n = 300,000);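 active = more than half of replicate wells show activity change below -50%, luminescence cut by over half; inconclusive = some wells, but at most half, below -50%; inactive = no replicate well below -50%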;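 also: luciferase reports HSF-1 transcriptional activity via heat shock element; 0% = median of DMSO wells and -100% = zero luminescence signal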
# Wnt act: Wnt/beta-catenin pathway activation; Wnt/beta-catenin reporter cell assay, activator, plate reader; activation, % at 9.35 µM; actives 1.2% (n = 300,000); in the data active = activation above about 30%, passing the limit was not always enough; inconclusive = no clear call, values can overlap the other calls;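 also: 0% = neutral control wells and 100% = positive control wells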
# MITF TRPM1 HTS: activators of MITF-driven TRPM1 promoter activity in SK-MEL-5 cells; SK-MEL-5 TRPM1-promoter luciferase, 24 h; % of positive control, neutral wells = 0; activation, % at 12.5 µM; actives 0.75% (n = 300,000); AID 588334;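 active = mean activation of at least 80% with every replicate also reaching 80%; inconclusive = mean reaches 80% but some replicate falls short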;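 also: 0% = neutral control wells and 100% = parthenolide positive control wells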
# The depositor's hits bear a star; ? = inconclusive; nt = not tested or not shown. The list is not random: actives were taken first. Their share in the collection is about 4.3%.
SMILES,esBAF inh,HSF-1 act,SMARCA2 act,HSF1 inhib,Wnt act,MITF TRPM1 HTS
CC(C)(C)c1ccc(C(=O)c2cn[nH]c2-c2ccccc2O)cc1,62.6*,24.4,4.4,21.8,18.9,45.3
O=C(Nc1cccc(-c2ccc(N3CCCCC3)nn2)c1)c1ccc(Br)o1,-8.4,-4.4,7.9*,2.9,?,44.5
C[C@@H]1CCCCO[C@@H](CN(C)Cc2ccc(Cl)c(Cl)c2)[C@H](C)CN([C@H](C)CO)C(=O)c2cc(NS(=O)(=O)c3ccccc3)ccc2O1,4.3,nt,nt,nt,nt,nt
CC(=O)Nc1ccc2nc(-c3ccc(Br)o3)[nH]c2c1,nt,15.9,0.8,7.1,-1.3,66.2
Cc1c(Cl)cccc1NC(=O)CNc1ccccc1F,nt,35.6,0.6,6.8,nt,5.5
O=C(NCCC1CCCCN1S(=O)(=O)c1ccc(F)cc1)C(=O)Nc1ccccc1F (centres undefined),10.8,-74.9,-1.6,-67.5*,-0.6,0.8
CC1CCN(C(=O)COC(=O)c2n[nH]c3ccccc23)CC1,57.6*,37.9,3.8,24.7,nt,65.9
C/C(N)=C(/C#N)C(=O)CSc1nnc(-c2ccccc2Br)o1,-5.5,115.2*,1.6,69.7,5.7,42.5
C[C@@H]1CN([C@@H](C)CO)C(=O)c2cc(C#Cc3ccccc3)cnc2O[C@@H]1CN(C)C(=O)CCN1CCCCC1,-4.5,nt,nt,nt,nt,nt
COCC(=O)N1[C@@H]2c3ccc(C4=CCCCC4)c(=O)n3C[C@@H]2[C@@H](CO)[C@@H]1C(=O)N1CCCCC1,2.7,nt,nt,nt,nt,nt
Cc1ccc(-c2ccc3c(c2)O[C@@H](CN(C)Cc2ccc(F)cc2)[C@H](C)CN([C@@H](C)CO)S3(=O)=O)cc1,-5.9,nt,nt,nt,nt,nt
O=S(=O)(Nc1cccc(-c2ccc(N3CCCCCC3)nn2)c1)c1cccc(F)c1,65.8*,7.7,6.2,2.8,28.8,98.5*
Cc1cnc(NC(=O)C2CC(=O)N(c3cccc(Cl)c3)C2)s1 (centres undefined),-48.3,76.9*,1.0,46.0,-11.5,19.3
CCOc1ccccc1CN1CCN(Cc2cn(C)nc2-c2ccccc2)CC1CCO (centres undefined),-3.3,82.4*,0.0,43.2,-0.5,-0.6
Cn1c2ccccc2c(=O)c2cc(C#CC3(O)CCCCC3)ccc21,-62.9,-86.7,0.2,-84.7*,-11.5,-24.6
Cc1oc(=O)c(NC(=O)c2ccc(Cl)cc2)cc1C(=O)c1ccccc1,-1.7,83.3*,3.5,49.2,2.7,nt
COc1ccc(S(=O)(=O)N(C)C[C@@H]2Oc3ccc(NS(=O)(=O)c4ccccc4)cc3CC(=O)N([C@H](C)CO)C[C@@H]2C)cc1,2.2,nt,nt,nt,nt,nt
Fc1ccccc1N1CCN(Cc2cc(-c3ccccc3)on2)CC1,-7.0,-80.0,-3.1,-75.3*,1.2,4.2
CO[C@@H]1CN(C)C(=O)c2cc(NC(C)=O)ccc2OC[C@@H](C)N(C(=O)C2CCC2)C[C@@H]1C,0.3,nt,nt,nt,nt,nt
O=C(C[C@H]1CC[C@@H](NC(=O)Nc2ccc(C(F)(F)F)cc2)[C@@H](CO)O1)NCc1cccc(F)c1,-2.5,nt,nt,nt,nt,nt
O=C(CN1CCOCC1)N[C@@H]1CC[C@H](CCNC(=O)Nc2cc(F)ccc2F)O[C@H]1CO,3.2,nt,nt,nt,nt,nt
COCc1nc2ccccc2n1Cc1ccc(Br)cc1,49.6*,17.8,2.5,22.9,nt,19.4
Cc1nc(Nc2ccc(S(N)(=O)=O)cc2)sc1-c1ccccc1,-28.1,41.6,2.9,18.9,-2.2,58.6
N#CC(C#N)=C1C=CC=CN1/C(=C\c1ccccc1)C(=O)c1cccs1,nt,214.4*,-2.4,182.3,0.4,-42.5
Cc1ccc(-c2nnc(SCC(=O)Nc3nccs3)n2N)cc1,30.4,-64.3,-4.0,-60.7*,-2.8,-4.1
SMILES,esBAF inh,HSF-1 act,SMARCA2 act,HSF1 inhib,Wnt act,MITF TRPM1 HTS
NNC(=S)Nc1ccccc1Cl,12.8,-58.8,-1.2,-53.5*,0.3,-6.6
CCCC(=O)Nc1ccc(-c2nc3ncccc3o2)cc1,36.9,0.6,1.8,9.6,36.8*,nt
Cc1ccsc1C1NC(=O)c2c(sc3c2CCN(C)C3)N1 (centres undefined),19.6,0.2,-0.1,6.2,6.8,37.6
CN=c1nc(-c2ccccc2)n(-c2ccccc2)s1,54.7*,nt,0.6,nt,0.7,-7.3
O=[N+]([O-])c1ccc(CSc2nc3ccccc3o2)cc1,nt,116.9*,1.9,91.7,24.8,97.5*
COC(=O)c1ccc(C(=O)OC)c(NC(=O)C(C)(C)C)c1,nt,66.6*,-3.2,20.7,-1.6,-8.1
O=C(CSc1nnc(CNC(=O)c2cccs2)o1)NCc1ccc(F)cc1,nt,-64.0,-1.2,-55.1*,nt,11.4
C[C@@H]1CN([C@@H](C)CO)C(=O)c2cc(C#CCC3CCCC3)cnc2O[C@@H]1CN(C)C(=O)CN(C)C,-3.7,nt,nt,nt,nt,nt
COc1ccc(N(C(=O)Cn2cnc3ccccc32)C(C(=O)NC2CCCCC2)c2ccccc2)cc1 (centres undefined),-2.8,6.3,-2.8,8.6,56.0*,4.4
CC1Cc2ccccc2N1C(=O)c1ccc(Br)o1 (centres undefined),91.5*,41.8,4.1,25.0,20.3,nt
CC(C)C(=O)Nc1nc(-c2ccc3c(c2)CCN3C(=O)C2CC2)cs1,35.7,13.1,1.4,-3.6,2.3,44.6
O=C(OCC(=O)N1CCC(Cc2ccccc2)CC1)c1ccccc1O,nt,nt,-0.5,nt,-3.3,90.5*
CCN(CC1CCCO1)C(=O)c1cc(COc2ccc(F)cc2F)on1 (centres undefined),-3.2,5.0,-1.4,0.5,-2.3,-1.7
CC(C)[C@H](NC(=O)OC(C)(C)C)c1nnc(SCC(=O)Nc2ccc(Br)cc2)o1,-5.8,84.1*,-1.5,31.6,-4.5,nt
CCC(=O)N1[C@@H]2Cn3c(ccc(-c4cccnc4)c3=O)[C@H]1[C@@H](C(=O)N1CCc3ccccc3C1)[C@@H]2CO,3.0,nt,nt,nt,nt,nt
O=[N+]([O-])c1c(NCCCO)cc(Sc2ccc(Cl)cc2)c2nonc12,nt,?,-4.8,164.4,nt,-91.7
C[C@@H]1CCCCO[C@H](CN(C)Cc2ccncc2)[C@H](C)CN([C@H](C)CO)C(=O)c2cc(NC(=O)CCCN(C)C)ccc2O1,-6.9,nt,nt,nt,nt,nt
CN1C(=O)/C(=C2\SC(N)=NC2=O)c2ccccc21,nt,9.5,-0.8,0.3,nt,8.9
COc1ccccc1/C=C/C(=O)c1ccc(Cl)cc1,13.6,17.9,-0.3,1.4,nt,34.5
CC(C)c1ccc(Nc2nnc(SCC(=O)NCC3CCCO3)s2)cc1 (centres undefined),8.2,nt,1.1,nt,46.6*,36.9
CCOC(=O)c1ccc(NC(=O)c2ccccc2[N+](=O)[O-])cc1,72.7*,7.8,-1.7,-2.3,9.3,53.9
Cc1nc(-c2cccc(NC(=O)C3CCCCC3)c2)cs1,2.0,-2.0,0.9,-2.1,1.4,1.6
Cc1csc(=N)n1-c1ccc(Cl)cc1,63.5*,22.7,4.8,16.8,-1.1,96.8*
